In ChEMBL document CHEMBL4296182, “CO-ADD screening of NIH NCI Diversity Set V”:
For part of these data: Entries with a potency or affinity are not part of this list.

How the values were obtained:
Staphylococcus aureus = assay: Antibacterial activity against Staphylococcus aureus MRSA ATCC 43300 (CO-ADD:GP_020); MIC in CAMBH media using NBS plates, by Resazurin F(560/590); format: functional; details: Concentration 20 uM, ASSAY_TEST Inhibition of Bacterial Growth, detection method Resazurin, Fluorescence (ex560/em590), MEDIA CAMHB, plate type 384well, CORNING #3640, time 18 hr
Acinetobacter baumannii = assay: Antibacterial activity against Acinetobacter baumannii ATCC 19606 (CO-ADD:GN_034); MIC in CAMBH media using NBS plates, by Resazurin F(560/590); format: functional; details: Concentration 20 uM, ASSAY_TEST Inhibition of Bacterial Growth, detection method Resazurin, Fluorescence (ex560/em590), MEDIA CAMHB, plate type 384well, CORNING #3640, time 18 hr
Escherichia coli = assay: Antibacterial activity against Escherichia coli ATCC 25922 (CO-ADD:GN_001); MIC in CAMBH media using NBS plates, by Resazurin F(560/590); format: functional; details: Concentration 20 uM, ASSAY_TEST Inhibition of Bacterial Growth, detection method Resazurin, Fluorescence (ex560/em590), MEDIA CAMHB, plate type 384well, CORNING #3640, time 18 hr
Klebsiella pneumoniae = details: Concentration 20 uM; ASSAY_TEST Inhibition of Bacterial Growth; detection method Absorption (OD600); MEDIA CAMHB; plate type 384well; NBS; CORNING #3640; time 18 hr
Candida albicans = details: 20 µM
Cryptococcus neoformans = details: Concentration 20 uM; ASSAY_TEST Inhibition of Fungal Growth; detection method Resazurin; Absorption (OD600-OD570); plate type 384well; NBS; CORNING #3640

Structure (SMILES): CCCNC(=O)c1ccccc1C(=O)NC1(C(=O)NCCC)CCCC1
- Inhibition (Staphylococcus aureus): 14.23%
- Inhibition (Acinetobacter baumannii): 6.45%
- Inhibition (Escherichia coli): 3.42%
- Inhibition (Klebsiella pneumoniae): 12.55%
- Inhibition (Candida albicans): -0.46%
- Inhibition (Cryptococcus neoformans): -3.84%

Structure (SMILES): C1=CC2(C=C1)OC21CCC2(C=CC3(C2)OC3C2CCCCC2)CC1 (centres undefined)
- Inhibition (Staphylococcus aureus): -4.93%
- Inhibition (Acinetobacter baumannii): 2.41%
- Inhibition (Escherichia coli): 4.97%
- Inhibition (Klebsiella pneumoniae): -0.69%
- Inhibition (Candida albicans): 1.23%
- Inhibition (Cryptococcus neoformans): -15.19%

Structure (SMILES): CCCCCC(=O)N1CCCCC1
- Inhibition (Staphylococcus aureus): 5.23%
- Inhibition (Acinetobacter baumannii): -9.77%
- Inhibition (Escherichia coli): 7.04%
- Inhibition (Klebsiella pneumoniae): 14.07%
- Inhibition (Candida albicans): 3.39%
- Inhibition (Cryptococcus neoformans): 2.22%

Structure (SMILES): C[C@@]1(c2ccccc2)O[C@@H]2C[C@H]3[C@@H]4CCC5=CC(=O)C=C[C@]5(C)[C@@]4(F)[C@@H](O)C[C@]3(C)[C@]2(C(=O)CO)O1 [AMCINAFIDE]
- Inhibition (Staphylococcus aureus): 5.72%
- Inhibition (Acinetobacter baumannii): -8.64%
- Inhibition (Escherichia coli): 8.97%
- Inhibition (Klebsiella pneumoniae): 3.86%
- Inhibition (Candida albicans): 4.92%
- Inhibition (Cryptococcus neoformans): -9.65%

Structure (SMILES): C#CCCOC(=O)Nc1ccccc1
- Inhibition (Staphylococcus aureus): 2.35%
- Inhibition (Acinetobacter baumannii): -10.74%
- Inhibition (Escherichia coli): 7.7%
- Inhibition (Klebsiella pneumoniae): 4.67%
- Inhibition (Candida albicans): 2.19%
- Inhibition (Cryptococcus neoformans): -13.66%

Structure (SMILES): CCCCCCC(C)OC(=O)c1ccccc1C(=O)O (centres undefined)
- Inhibition (Staphylococcus aureus): 12.97%
- Inhibition (Acinetobacter baumannii): -3.64%
- Inhibition (Escherichia coli): -2.32%
- Inhibition (Klebsiella pneumoniae): 24.05%
- Inhibition (Candida albicans): 18.6%
- Inhibition (Cryptococcus neoformans): -16.02%

Structure (SMILES): CC(C)NC(=O)c1ccc(C(C)C)cc1
- Inhibition (Staphylococcus aureus): 10.05%
- Inhibition (Acinetobacter baumannii): -9.59%
- Inhibition (Escherichia coli): 11.28%
- Inhibition (Klebsiella pneumoniae): -3.37%
- Inhibition (Candida albicans): -0.32%
- Inhibition (Cryptococcus neoformans): -8.3%

Structure (SMILES): COc1c(O)ccc2c1CN1CCc3cc4c(cc3C1C2)OCO4 (centres undefined)
- Inhibition (Staphylococcus aureus): 12.64%
- Inhibition (Acinetobacter baumannii): 10.47%
- Inhibition (Escherichia coli): 3.09%
- Inhibition (Klebsiella pneumoniae): 10.21%
- Inhibition (Candida albicans): -2.64%
- Inhibition (Cryptococcus neoformans): -12.68%

Structure (SMILES): Sc1nc2ccccc2n2cccc12
- Inhibition (Staphylococcus aureus): 2.5%
- Inhibition (Acinetobacter baumannii): -10.79%
- Inhibition (Escherichia coli): 2.01%
- Inhibition (Klebsiella pneumoniae): 3.32%
- Inhibition (Candida albicans): 17.9%
- Inhibition (Cryptococcus neoformans): -1.74%

Structure (SMILES): O=C1c2cc([N+](=O)[O-])ccc2-c2cc(Br)c(NC(=NO)C(F)(F)F)cc21
- Inhibition (Staphylococcus aureus): 19.28%
- Inhibition (Acinetobacter baumannii): -25.99%
- Inhibition (Escherichia coli): 18.87%
- Inhibition (Klebsiella pneumoniae): 6.86%
- Inhibition (Candida albicans): -4.85%
- Inhibition (Cryptococcus neoformans): -6.6%

Structure (SMILES): CCOCCc1c(O)nc(SC)nc1O
- Inhibition (Staphylococcus aureus): -2.52%
- Inhibition (Acinetobacter baumannii): -10.74%
- Inhibition (Escherichia coli): 0.79%
- Inhibition (Klebsiella pneumoniae): 7.34%
- Inhibition (Candida albicans): 2.01%
- Inhibition (Cryptococcus neoformans): -12.26%

Structure (SMILES): CNC(=O)c1nn(C)c(=O)[nH]c1=O
- Inhibition (Staphylococcus aureus): 3.46%
- Inhibition (Acinetobacter baumannii): -10.49%
- Inhibition (Escherichia coli): 19.05%
- Inhibition (Klebsiella pneumoniae): 15.09%
- Inhibition (Candida albicans): 4.6%
- Inhibition (Cryptococcus neoformans): -7.3%

Structure (SMILES): O=[N+]([O-])c1cccc(/C=C/c2ccccn2)c1
- Inhibition (Staphylococcus aureus): 0.18%
- Inhibition (Acinetobacter baumannii): -2.22%
- Inhibition (Escherichia coli): 10.58%
- Inhibition (Klebsiella pneumoniae): 8.63%
- Inhibition (Candida albicans): 0.08%
- Inhibition (Cryptococcus neoformans): -13.12%

Structure (SMILES): C#CCSc1nnnn1-c1ccc(Br)c(C)c1
- Inhibition (Staphylococcus aureus): 21.42%
- Inhibition (Acinetobacter baumannii): 5.77%
- Inhibition (Escherichia coli): 6.7%
- Inhibition (Klebsiella pneumoniae): 10.23%
- Inhibition (Candida albicans): 1.42%
- Inhibition (Cryptococcus neoformans): -16.38%

Structure (SMILES): COC(=O)c1cncc(C)c1
- Inhibition (Staphylococcus aureus): 18.5%
- Inhibition (Acinetobacter baumannii): -13.2%
- Inhibition (Escherichia coli): 14.23%
- Inhibition (Klebsiella pneumoniae): 15.45%
- Inhibition (Candida albicans): 0.39%
- Inhibition (Cryptococcus neoformans): -1.27%

Structure (SMILES): O=C1c2ccccc2C(=O)c2c1cccc2-n1nnc2ccccc21
- Inhibition (Staphylococcus aureus): 8.87%
- Inhibition (Acinetobacter baumannii): -5.95%
- Inhibition (Escherichia coli): 13.14%
- Inhibition (Klebsiella pneumoniae): 0.02%
- Inhibition (Candida albicans): 0.12%
- Inhibition (Cryptococcus neoformans): -17.13%

Structure (SMILES): CC1CCCC(CC(=O)O)(CC(=O)O)C1 (centres undefined)
- Inhibition (Staphylococcus aureus): -13.43%
- Inhibition (Acinetobacter baumannii): 0.95%
- Inhibition (Escherichia coli): -5.78%
- Inhibition (Klebsiella pneumoniae): 6.3%
- Inhibition (Candida albicans): 2.72%
- Inhibition (Cryptococcus neoformans): -2.12%

Structure (SMILES): CC(=O)c1cc(O)c2ccccc2c1O
- Inhibition (Staphylococcus aureus): 4.01%
- Inhibition (Acinetobacter baumannii): -14.11%
- Inhibition (Escherichia coli): 0.42%
- Inhibition (Klebsiella pneumoniae): 7.57%
- Inhibition (Candida albicans): 24.1%
- Inhibition (Cryptococcus neoformans): 6.09%

Structure (SMILES): Sc1nccn1-c1ccccc1Cl
- Inhibition (Staphylococcus aureus): 5.33%
- Inhibition (Acinetobacter baumannii): 14.25%
- Inhibition (Escherichia coli): -3.3%
- Inhibition (Klebsiella pneumoniae): 6.92%
- Inhibition (Candida albicans): 3.82%
- Inhibition (Cryptococcus neoformans): -5.04%
